# In all, about 87,000 compounds went through this assay and about 360 (0.41%) were called active. Rule as the data show it: active = cytotoxicity above about 50%; inactive = the rest. What follows is part of a selection rich in actives, with near analogues and random picks from the rest.
# Experiment: cytotoxicity in HT1080 fibrosarcoma cells, cell-based, fluorescence readout (AID 620);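 also: cells exposed to compound overnight then 4 h with Alamar Blue; 0% = vehicle DMSO and 100% = killing control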
# Settings: HT1080 viability, at 10 µM, stronger effect = higher value
row,SMILES,cytotoxicity
1,Cc1ccccc1NS(=O)(=O)c1ccc(N2CCCC2=O)cc1,56.7% (active)
2,Nc1ccc2nc(-c3ccccn3)[nH]c2c1,18.5% (inactive)
3,CCN(CC)C(=O)CN(C#N)c1nc(OC)nc(N(C)C)n1,5.3% (inactive)
4,O=C(Nc1ccc(-c2nc3ccc(NC(=O)c4cccs4)cc3[nH]2)cc1)c1cccs1,16.4% (inactive)
5,COc1ccc(CC(=O)N2CCN(C(=O)c3ccco3)CC2)cc1,4.7% (inactive)
6,CCOC(=O)N1CCN(C(=O)c2ccccc2-c2ccccc2)CC1,58.5% (active)
7,COc1ccc(CCn2c(-n3nc(C)cc3C)nc3c2c(=O)[nH]c(=O)n3C)cc1,55.6% (active)
8,Cc1ccc(N2CCN(S(=O)(=O)c3ccc(F)cc3)CC2)c(C)c1,-3.9% (inactive)
9,Cc1ccccc1NC(=O)CN1C(=O)NC2(CCCCC2)C1=O,10% (inactive)
10,COC(=O)c1cc(NS(=O)(=O)c2ccc(OC)c(OC)c2)ccc1Cl,3.3% (inactive)
11,Cc1ccccc1NCC(=O)N/N=C/C(Br)=C/c1ccccc1,-17.1% (inactive)
12,CCOC(=O)c1ccc(NC(=O)CN2CCc3ccccc3C2)cc1,-3.7% (inactive)
13,CCCC(=O)Nc1ccc(NC(=O)CCc2ccccc2)cn1,8.6% (inactive)
14,Cc1ccccc1NS(=O)(=O)c1cc(S(C)(=O)=O)ccc1Cl,-10.1% (inactive)
15,COc1ccc(Cl)cc1NS(=O)(=O)c1ccc(S(=O)(=O)N2CCCC2)cc1,-1.1% (inactive)
16,COc1ccc(C(=O)c2ccc(N(C)C)cc2)c2ccccc12,63.3% (active)
17,COC(=O)C1=C(C)Nc2nnnn2C1c1cccnc1 (configuration not stated),10% (inactive)
18,COc1cccc2c1C(=O)c1c(O)c3c(c(O)c1C2=O)C[C@@](O)(C(=O)CO)C[C@@H]3O[C@H]1C[C@H](N)[C@H](O)[C@H](C)O1,53.8% (active)
19,COc1ccc(-c2n[nH]c(C)c2-c2ccc(Cl)cc2)c(O)c1,-10.8% (inactive)
20,COc1ccc(S(=O)(=O)Cc2ccc(C(=O)N3CCN(c4cccc(C)c4)C(C)C3)o2)cc1 (configuration not stated),52.2% (active)
21,CCOc1cc(N2CCOCC2)c(OCC)cc1NC(=O)CCS(=O)(=O)c1ccc(Cl)cc1,6.9% (inactive)
22,COc1ccc(-n2nnnc2-c2cccc(OC)c2)cc1,48.1% (inactive)
23,COc1ccc(C(=O)N2CCc3cc(OC)c(OC)cc3C2)cc1OC,-5.5% (inactive)
24,COCC(=O)Nc1c(C(=O)Nc2ccccc2OC)oc2ccccc12,-17.1% (inactive)
25,COc1ccc(C2C(C(C)=O)=C(O)C(=O)N2C)c(OC)c1 (configuration not stated),5.8% (inactive)

row,SMILES,cytotoxicity
1,O=C(O)CCn1c(=O)c2ccccc2c2ccccc2c1=O,2% (inactive)
2,c1ccc(-c2noc(C3CCCCC3)n2)nc1,-7.2% (inactive)
3,CC(C)(C)C1(c2ccccc2)NC(=O)N(CC(=O)N2CCOCC2)C1=O (configuration not stated),2.6% (inactive)
4,CCOC(=O)c1c(C)cc(=O)oc1C,-21.5% (inactive)
5,CC1CCN(S(=O)(=O)c2ccc3c(c2)C(=NO)c2cc(S(=O)(=O)N4CCC(C)CC4)ccc2-3)CC1,4.2% (inactive)
6,COc1cc(-c2noc(CCCC(=O)NCc3ccccc3)n2)cc(OC)c1OC,6.8% (inactive)
7,Cc1ccc(S(=O)(=O)N2CCN(C(=O)CN3CCOCC3)C2c2ccccc2)cc1 (configuration not stated),1.5% (inactive)
8,CSC1=Nc2sc3c(c2C2=NCCN12)CCCC3,7.2% (inactive)
9,COc1ccccc1-c1nnc2sc(-c3cc4ccccc4o3)nn12,53.5% (active)
10,Cc1ccc(C(=O)c2nocc2C(=O)c2cccs2)cc1,-9.5% (inactive)
11,Nc1c(C(=O)NCc2ccc(F)cc2)c2nc3ccccc3nc2n1CCCN1CCOCC1,0.2% (inactive)
12,CC(NS(=O)(=O)c1ccc(OCC(=O)N2CCOCC2)cc1)c1ccccc1 (configuration not stated),0.3% (inactive)
13,Cc1ccc2cc(-c3noc(C4CCCCC4)n3)c(=O)[nH]c2c1,-0.9% (inactive)
14,CC(=O)N1[C@H](Cc2ccccc2)C=C[C@]1(C)C(=O)NCc1ccc(C)o1,-2.9% (inactive)
15,COc1ccc2c(c1)C(C1=C(O)CC(C)(C)CC1=O)C1=C(CC(C)(C)CC1=O)O2 (configuration not stated),10.3% (inactive)
16,O=C(OC1CCS(=O)(=O)c2sccc21)c1ccccc1 (configuration not stated),-6.9% (inactive)
17,CCOC(=O)Cn1nc(-c2ccc(Cl)cc2)ccc1=O,-5% (inactive)
18,CC(CN1c2ccccc2Sc2ccccc21)N(C)C (configuration not stated),11.7% (inactive)
19,CCn1cc(C(=O)O)c(=O)c2cnc(N3CCN(C(=O)Nc4cccc5ccccc45)CC3)nc21,-1.8% (inactive)
20,CC(C)(C)c1ccc(Oc2cccc(C3CC(=O)C(C4NCCc5ccccc54)C(=O)C3n3cncn3)c2)cc1 (configuration not stated),-1.9% (inactive)
21,CC(C)(C)N1CC(c2nc3ccccc3n2Cc2ccccc2)CC1=O (configuration not stated),-14.8% (inactive)
22,COc1cc(C(=O)N2CCN(C(=O)c3ccccc3)CC2)cc(OC)c1OC,-2.8% (inactive)
23,Cc1cc(C)c2nc(SCC(=O)N3CCCCC3)c(C#N)cc2c1,-0.9% (inactive)
24,Cc1ccsc1C1NC(=O)c2c(sc3c2CCN(C)C3)N1 (configuration not stated),9.6% (inactive)
25,CC(C)(C)C(=O)/C(=C\c1ccc([N+](=O)[O-])cc1)n1cncn1,89% (active)

row,SMILES,cytotoxicity
1,COc1ccc(-c2cnc3nc[nH]c(=O)c3n2)cc1,-12.3% (inactive)
2,N#Cc1cn(CCCOc2ccccc2)c2ccccc12,24.2% (inactive)
3,CNC(=O)[C@@]1(C)C=C[C@@H](Cc2ccccc2)N1C(=O)OC,-1% (inactive)
4,O=C(NC1CC1)c1sccc1-n1cccc1,4% (inactive)
5,CN(C)CC(=O)c1c[nH]c2ccccc12,-5.2% (inactive)
6,O=C1CC(c2ccccc2)CC(O)=C1C=NCCCO (configuration not stated),4.4% (inactive)
7,CN(C)CCCN1c2ccccc2Sc2ccc(C(F)(F)F)cc21,54% (active)
8,COc1ccc(S(=O)(=O)Nc2ccc(N(C)C(C)=O)cc2)cc1,4.3% (inactive)
9,CCOc1ccc(S(=O)(=O)N2CCN(C)CC2)c(C)c1C,11.2% (inactive)
10,O=S(=O)(Nc1ccc2c(c1)OCO2)c1ccc(Br)s1,9.9% (inactive)
11,Fc1ccc(N2CCN(c3nc(-c4ccco4)cc(C(F)(F)F)n3)CC2)cc1,-8.6% (inactive)
12,Cc1noc(C)c1CSc1nc2ccccc2c(=O)n1-c1ccc(Cl)cc1,-2.7% (inactive)
13,CCOc1ccc2nc(-c3ccccc3)[nH]c2c1,66.7% (active)
14,CCOC(=O)c1ccc(NC(=O)c2c(C)[nH]c(C(=O)OCC)c2C)cc1,5.5% (inactive)
15,COc1ccc(CC(=O)NC2CCN(CC(=O)Nc3ccc4c(c3)OCCO4)CC2)cc1OC,-8.3% (inactive)
16,CCSC1=C(C#N)C(c2ccc(C)s2)CC(=O)N1 (configuration not stated),0.8% (inactive)
17,O=C(Nc1cccc(-c2cnc3ccccc3n2)c1)c1ccco1,-2.2% (inactive)
18,COc1ccc(NC(=O)Cn2nnc(-c3ccccc3NC(=O)c3cccs3)n2)cc1,-14.1% (inactive)
19,Cn1cnc([N+](=O)[O-])c1NC(C)(C)C,8.7% (inactive)
20,Cc1csc(NC(=O)c2cc3c(s2)CCCCC3)n1,-7.3% (inactive)
21,O=C1NC(c2cccs2)Nc2ccccc21 (configuration not stated),10.2% (inactive)
22,Cn1c(=O)[nH]c(=O)c2c1nc1n2CCCS1,35.1% (inactive)
23,Cc1[nH]nc2c1C(C1CC=CCC1)C(C#N)=C(N)O2 (configuration not stated),73% (active)
24,COc1ccc2nc(NC(=O)c3cccc(OCc4c(C)noc4C)c3)sc2c1,57.3% (active)
25,Cc1cccnc1Nc1nc(-c2ccc(O)c(O)c2)cs1,9.2% (inactive)

row,SMILES,cytotoxicity
1,C=CCn1c(NC)cc(=O)n(C)c1=O,9.8% (inactive)
2,CSCCOC(=O)c1[nH]c2c(c1C)C(=O)CC(c1ccco1)C2 (configuration not stated),62.4% (active)
3,CCOc1cc(N2CCOCC2)c(OCC)cc1NS(=O)(=O)c1ccc(Cl)s1,51.9% (active)
4,CCCOc1ccc(Br)cc1/C=N/O,-13% (inactive)
5,CC(=O)c1c(C)[nH]c(C(=O)N2CCN(c3ncccn3)CC2)c1C,-1.6% (inactive)
6,Cc1cc(C)c(NC(=O)c2ccc(S(=O)(=O)N3CCOCC3)cc2)c(C)c1,-5.9% (inactive)
7,Cc1nn(-c2ccccc2)c(C)c1C(=O)OCC(=O)NCc1ccco1,-6.6% (inactive)
8,CCc1ccc2[nH]cc(C(=O)N3CCCCCC3)c(=O)c2c1,-11% (inactive)
9,CCOC(=O)c1[nH]c(C)c(C(=O)Nc2cccc(Cl)c2C)c1C,33.8% (inactive)
10,CCOCCCn1c(SCC(=O)Nc2ccc(C(N)=O)cc2)nc2ccccc2c1=O,-6% (inactive)
11,CCOC(=O)c1ccccc1NC(=O)Cn1c(-c2nonc2N)nc2ccccc21,60.4% (active)
12,CCOc1ccccc1NC(=O)CN(c1ccc(OC)cc1)S(=O)(=O)c1c(C)noc1C,53.1% (active)
13,N=c1n(CCOc2ccccc2)c2ccccc2n1CCN1CCOCC1,6.2% (inactive)
14,CN(C)c1ccc2c(c1)OC(N)=C(C#N)C2c1cccc(F)c1 (configuration not stated),56% (active)
15,COc1ccc(C2CC(=O)c3c(C)nc(N4CCN(Cc5ccccc5)CC4)nc3C2)cc1OC (configuration not stated),-20.1% (inactive)
16,COc1cc(C(=O)Nc2cccc3cccnc23)cc(OC)c1OC,5.4% (inactive)
17,O=C(CSCc1ccccc1)Nc1ccc(Cl)cn1,20.2% (inactive)
18,CCCc1cc(=O)[nH]c(SCC(=O)C(C)(C)C)n1,-8.7% (inactive)
19,CC1=NN(S(=O)(=O)c2ccc(F)cc2)C(=O)c2ccccc2O1,0.4% (inactive)
20,CCc1ccc(NC(=O)CCn2ccnc2C)cc1,-7% (inactive)
21,Oc1ccc(Nc2nc(-c3ccc4ccccc4c3)cs2)cc1,53.6% (active)
22,COc1ccc(NC(=O)/C(Cl)=C(/Cl)S(=O)Cc2ccc(C)cc2)cn1 (configuration not stated),92.3% (active)
